The source of these data is PubChem BioAssay (EPA / NIEHS).

Activity calls are given as the source filed them. The calls were made as follows: active = hit-call score of the fitted dose curve at least 0.9, where 1 is the maximum; inactive = score below 0.9.

Common to all, as to conditions: mRNA level, 48 h; actives raise or lower the signal
Read-out in experiment [1]: JUN Transcription Factor, JUN (gene 3725)
The experiment is described as follows: LTEA_HepaRG_JUN: Life Technologies and Expression Analysis (LTEA) Assay for JUN Transcription Factor using HepaRG (AID 2283513). In short, it runs like this: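 Read-out is JUN transcript level by TaqMan qRT-PCR, normalized to ACTB, GAPDH and POLR2A, after 48 h chemical treatment of HepaRG cells. Concentration-response spanned eight half-log points up to 100 uM in 0.5% DMSO.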

Read-out in experiment [2]: Lipase C (LIPC), LIPC (gene 3990)
The experiment is described as follows: LTEA_HepaRG_LIPC: Life Technologies and Expression Analysis (LTEA) Assay for Lipase C (LIPC) using HepaRG (AID 2283514). In short, it runs like this: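 HepaRG, 48 h exposure, 8-pt half-log series from 100 uM in 0.5% DMSO, duplicates. Readout: LIPC mRNA by Fluidigm qRT-PCR, housekeeping-normalized (ACTB/GAPDH/POLR2A). Gain or loss fitted bidirectionally against DMSO baseline.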

Read-out in experiment [3]: Lipoprotein lipase (LPL), LPL (gene 4023)
In words: LTEA_HepaRG_LPL: Life Technologies and Expression Analysis (LTEA) Assay for Lipoprotein lipase (LPL) using HepaRG (AID 2283515). In short, it runs like this:
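HepaRG, 48 h exposure, 8-pt half-log dilutions from 100 uM, 0.5% DMSO vehicle, duplicates; qRT-PCR (Fluidigm array) of LPL mRNA vs housekeeping genes; bidirectional curve fit relative to DMSO baseline.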

Read-out in experiment [4]: MicroRNA 122 (MIR122), gene 406906
The experiment is described as follows: LTEA_HepaRG_MIR122: Life Technologies and Expression Analysis (LTEA) Assay for MicroRNA 122 (MIR122) using HepaRG (AID 2283516). Also: the transcript read is the microRNA miR-122. In short, it runs like this:
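Human liver HepaRG cultures receive test chemicals for 48 h at eight half-log concentrations from 100 uM. Expression is quantified by qRT-PCR with ACTB/GAPDH/POLR2A normalization and fitted bidirectionally against 0.5% DMSO.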

Read-out in experiment [5]: matrix metalloproteinase-10 (MMP10), MMP10 (gene 4319)
The experiment is described as follows: LTEA_HepaRG_MMP10: Life Technologies and Expression Analysis (LTEA) Assay for matrix metalloproteinase-10 (MMP10) using HepaRG (AID 2283517). Put shortly: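 Transcript levels come from Fluidigm qRT-PCR normalized to three housekeeping genes, with curves fitted bidirectionally against 0.5% DMSO. Human HepaRG cells were dosed for 48 hours at concentrations up to 100 uM.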

Read-out in the next experiment: MYC, MYC (gene 4609)
The experiment is described as follows: LTEA_HepaRG_MYC: Life Technologies and Expression Analysis (LTEA) Assay for MYC using HepaRG (AID 2283518). In short, it runs like this:
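Expression changes were scored by TaqMan qRT-PCR with ACTB, GAPDH and POLR2A normalization. Cultures in serum-free induction medium received duplicate 8-point concentration series, highest 100 uM, for 48 h; DMSO (0.5%) served as baseline.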

Read-out in experiment [6]: matrix metalloproteinase-3 (MMP3), MMP3 (gene 4314)
The experiment is described as follows: LTEA_HepaRG_MMP3: Life Technologies and Expression Analysis (LTEA) Assay for matrix metalloproteinase-3 (MMP3) using HepaRG (AID 2283519). In short, it runs like this: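 qRT-PCR read-out of MMP3 mRNA (normalised to three housekeeping genes) in HepaRG liver cells after 48 h chemical exposure; 8-point half-log series, top 100 uM, 0.5% DMSO vehicle. Bidirectional curve fitting against DMSO baseline.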

Read-out in experiment [7]: Paternally Expressed 10 (PEG10), PEG10 (gene 23089)
The experiment is described as follows: LTEA_HepaRG_PEG10: Life Technologies and Expression Analysis (LTEA) Assay for Paternally Expressed 10 (PEG10) using HepaRG (AID 2283520).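 As to AC50: differentiated HepaRG human liver cells in serum-free induction medium with 0.5% DMSO; PEG10 transcript by qRT-PCR normalised to ACTB GAPDH and POLR2A.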 Put shortly:
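Human HepaRG cultures are dosed for 48 h across an eight-point half-log series starting at 100 uM, with 0.5% DMSO as vehicle and baseline. Gain or loss of PEG10 transcript is measured by qRT-PCR and fitted in both directions.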

Read-out in experiment [8]: Nuclear factor NF-kappa-B p105 subunit (Homo sapiens) (UniProt P19838)
The experiment is described as follows: LTEA_HepaRG_NFKB1: Life Technologies and Expression Analysis (LTEA) Assay for Nuclear Factor Kappa B Subunit 1 (NFKB1) using HepaRG (AID 2283521).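 Also: differentiated human HepaRG liver cells in serum-free induction medium.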 In short, it runs like this:
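NFKB1 transcript was measured by TaqMan qRT-PCR on Fluidigm arrays, normalised to three housekeeping genes and fitted in both directions against 0.5% DMSO. HepaRG cells were dosed in duplicate for 48 h in serum-free induction medium, eight half-log steps from 100 uM.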

Read-out in experiment [9]: Protein phosphatase 2A (PPP2R4), PTPA (gene 5524)
In words: LTEA_HepaRG_PPP2R4: Life Technologies and Expression Analysis (LTEA) Assay for Protein phosphatase 2A (PPP2R4) using HepaRG (AID 2283522). In short, it runs like this: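 Cells were plated, cultured 48 h, switched to serum-free induction medium, then dosed for 48 h (8 points, max 100 uM, 0.5% DMSO). RNA was isolated and PPP2R4 expression measured by TaqMan qRT-PCR.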

Read-out in experiment [10]: Phosphatase and tensin (PTEN), PTEN (gene 5728)
In words: LTEA_HepaRG_PTEN: Life Technologies and Expression Analysis (LTEA) Assay for Phosphatase and tensin (PTEN) using HepaRG (AID 2283523). Put shortly: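 HepaRG, 48 h exposure, 8-pt half-log series from 100 uM top, 0.5% DMSO vehicle, duplicates. Readout: Fluidigm qRT-PCR of PTEN transcript; housekeeping normalization (ACTB, GAPDH, POLR2A). Gain or loss fitted relative to DMSO baseline.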

Read-out in experiment [11]: solute carrier (SLC22A1), SLC22A1 (gene 6580)
The experiment is described as follows: LTEA_HepaRG_SLC22A1: Life Technologies and Expression Analysis (LTEA) Assay for solute carrier (SLC22A1) using HepaRG (AID 2283524).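 As to AC50: differentiated human HepaRG liver cells in serum-free induction medium.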 In short, it runs like this:
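qRT-PCR readout (TaqMan, Fluidigm arrays) of SLC22A1 transcript, normalized to three housekeeping genes; bidirectional curve fit relative to 0.5% DMSO vehicle. Differentiated human HepaRG cells, 48 h chemical exposure, top concentration 100 uM, half-log steps, eight points.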

Read-out in experiment [12]: Pyruvate Dehydrogenase Kinase 4 (PDK4), PDK4 (gene 5166)
The experiment is described as follows: LTEA_HepaRG_PDK4: Life Technologies and Expression Analysis (LTEA) Assay for Pyruvate Dehydrogenase Kinase 4 (PDK4) using HepaRG (AID 2283525). Put shortly: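 HepaRG (human liver line), 48 h chemical exposure, 8-pt half-log CRC top 100 uM, 0.5% DMSO vehicle, duplicates. Readout: TaqMan qRT-PCR of PDK4 mRNA, housekeeping-normalized; gain/loss fit relative to DMSO baseline.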

Read-out in experiment [13]: NAD(P)H dehydrogenase [quinone] 1 (NQO1), NQO1 (gene 1728)
In words: LTEA_HepaRG_NQO1: Life Technologies and Expression Analysis (LTEA) Assay for NAD(P)H dehydrogenase [quinone] 1 (NQO1) using HepaRG (AID 2283526). In short, it runs like this:
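Transcript induction or suppression is quantified by qRT-PCR in human HepaRG liver cells dosed for 48 hours. Eight half-log concentrations topping at 100 uM are used, with 0.5% DMSO as vehicle and baseline.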

Read-out in experiment [14]: Nuclear factor erythroid 2-related factor 2 (Homo sapiens) (UniProt Q16236)
The experiment is described as follows: LTEA_HepaRG_NFE2L2: Life Technologies and Expression Analysis (LTEA) Assay for Nuclear factor erythroid 2-related factor 2 (NFE2L2) Transcription Factor using HepaRG (AID 2283527). Put shortly: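 HepaRG, 48 h dosing, 8-pt half-log series from 100 uM in 0.5% DMSO, duplicates. Read-out: NFE2L2 mRNA by qRT-PCR (ACTB/GAPDH/POLR2A normalization). Bidirectional curve fit vs DMSO baseline.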

Read-out in experiment [15]: succinate dehydrogenase complex iron sulfur subunit B (SDHB), SDHB (gene 6390)
In words: LTEA_HepaRG_SDHB: Life Technologies and Expression Analysis (LTEA) Assay for succinate dehydrogenase complex iron sulfur subunit B (SDHB) using HepaRG (AID 2283528). Put shortly:
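SDHB transcript level read by TaqMan qRT-PCR, housekeeping-normalised (ACTB, GAPDH, POLR2A), after 48 h chemical treatment of plated HepaRG cells; eight concentrations top 100 uM, half-log steps, 0.5% DMSO, duplicates; fitted both directions against DMSO.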

Read-out in experiment [16]: Signal transducer and activator of transcription 3 (Homo sapiens) (UniProt P40763)
In words: LTEA_HepaRG_STAT3: Life Technologies and Expression Analysis (LTEA) Assay for Signal transducer and activator of transcription (STAT3) using HepaRG (AID 2283529). In short, it runs like this:
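HepaRG, 48 h exposure, 8-pt half-log series (top 100 uM), 0.5% DMSO vehicle, duplicates. Readout: STAT3 transcript by Fluidigm qRT-PCR, housekeeping-normalized; bidirectional fit vs DMSO baseline.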

Read-out in experiment [17]: sulfotransferase 2A1 (SULT2A1), SULT2A1 (gene 6822)
The experiment is described as follows: LTEA_HepaRG_SULT2A1: Life Technologies and Expression Analysis (LTEA) Assay for sulfotransferase 2A1 (SULT2A1) using HepaRG (AID 2283531). In short, it runs like this: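 Gene-expression endpoint in a human liver cell line: SULT2A1 mRNA change after 48 h chemical treatment, curves fitted in both directions relative to 0.5% DMSO vehicle. Concentrations spanned eight half-log steps from 100 uM.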

Read-out in experiment [18]: Transforming Growth Factor (TGFA), TGFA (gene 7039)
In words: LTEA_HepaRG_TGFA: Life Technologies and Expression Analysis (LTEA) Assay for Transforming Growth Factor (TGFA) using HepaRG (AID 2283532). In short, it runs like this: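 qRT-PCR read-out of TGFA transcript, normalized to three housekeeping genes, fitted bidirectionally against 0.5% DMSO baseline. Human HepaRG cultures received chemicals for 48 h at eight half-log concentrations, top 100 uM.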

Read-out in experiment [19]: solute carrier (SLCO1B1), SLCO1B1 (gene 10599)
The experiment is described as follows: LTEA_HepaRG_SLCO1B1: Life Technologies and Expression Analysis (LTEA) Assay for solute carrier (SLCO1B1) using HepaRG (AID 2283530). Put shortly:
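Human HepaRG cultures treated for 48 h with an eight-concentration half-log series topping at 100 uM; SLCO1B1 measured by qRT-PCR and fitted bidirectionally relative to DMSO.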

Chain of Signal transducer and activator of transcription 3 (Homo sapiens) (P40763 whole entry, looked up): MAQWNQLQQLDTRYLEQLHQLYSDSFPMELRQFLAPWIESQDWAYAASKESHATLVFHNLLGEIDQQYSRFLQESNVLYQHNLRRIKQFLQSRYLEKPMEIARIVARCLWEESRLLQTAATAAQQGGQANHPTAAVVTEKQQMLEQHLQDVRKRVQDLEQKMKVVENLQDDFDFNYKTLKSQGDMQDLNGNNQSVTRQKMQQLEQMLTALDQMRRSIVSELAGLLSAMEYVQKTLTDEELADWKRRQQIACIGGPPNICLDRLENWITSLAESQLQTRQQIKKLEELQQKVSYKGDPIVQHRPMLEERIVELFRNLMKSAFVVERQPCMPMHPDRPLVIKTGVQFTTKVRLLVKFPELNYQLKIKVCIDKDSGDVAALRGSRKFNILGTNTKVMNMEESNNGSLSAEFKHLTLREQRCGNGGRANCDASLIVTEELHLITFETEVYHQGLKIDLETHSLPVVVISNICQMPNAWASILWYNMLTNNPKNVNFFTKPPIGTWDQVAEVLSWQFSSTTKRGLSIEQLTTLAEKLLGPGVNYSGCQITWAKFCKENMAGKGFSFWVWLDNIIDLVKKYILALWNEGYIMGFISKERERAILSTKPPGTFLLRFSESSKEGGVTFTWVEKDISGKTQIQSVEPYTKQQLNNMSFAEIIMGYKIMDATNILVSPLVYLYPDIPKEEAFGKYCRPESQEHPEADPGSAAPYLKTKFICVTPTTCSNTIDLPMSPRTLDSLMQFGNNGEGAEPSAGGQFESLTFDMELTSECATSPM
Chain of Nuclear factor erythroid 2-related factor 2 (Homo sapiens) (Q16236 whole entry, looked up): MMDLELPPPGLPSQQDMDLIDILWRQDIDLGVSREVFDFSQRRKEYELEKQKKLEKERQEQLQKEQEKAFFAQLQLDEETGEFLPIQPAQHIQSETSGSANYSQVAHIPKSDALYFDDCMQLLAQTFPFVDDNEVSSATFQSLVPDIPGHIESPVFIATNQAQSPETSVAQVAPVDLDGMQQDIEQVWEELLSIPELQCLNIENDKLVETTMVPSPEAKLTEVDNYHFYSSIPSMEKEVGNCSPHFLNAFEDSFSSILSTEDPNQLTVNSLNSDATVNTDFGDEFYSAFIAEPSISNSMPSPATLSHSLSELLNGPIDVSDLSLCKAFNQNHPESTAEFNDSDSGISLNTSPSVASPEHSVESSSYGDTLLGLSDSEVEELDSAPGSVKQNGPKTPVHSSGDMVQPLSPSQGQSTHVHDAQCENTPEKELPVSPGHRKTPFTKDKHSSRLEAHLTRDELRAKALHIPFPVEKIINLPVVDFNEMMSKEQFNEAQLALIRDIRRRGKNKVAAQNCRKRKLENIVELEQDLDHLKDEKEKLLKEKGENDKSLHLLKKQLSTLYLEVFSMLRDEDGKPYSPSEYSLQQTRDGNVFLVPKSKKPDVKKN
Chain of Nuclear factor NF-kappa-B p105 subunit (Homo sapiens) (P19838 whole entry, looked up): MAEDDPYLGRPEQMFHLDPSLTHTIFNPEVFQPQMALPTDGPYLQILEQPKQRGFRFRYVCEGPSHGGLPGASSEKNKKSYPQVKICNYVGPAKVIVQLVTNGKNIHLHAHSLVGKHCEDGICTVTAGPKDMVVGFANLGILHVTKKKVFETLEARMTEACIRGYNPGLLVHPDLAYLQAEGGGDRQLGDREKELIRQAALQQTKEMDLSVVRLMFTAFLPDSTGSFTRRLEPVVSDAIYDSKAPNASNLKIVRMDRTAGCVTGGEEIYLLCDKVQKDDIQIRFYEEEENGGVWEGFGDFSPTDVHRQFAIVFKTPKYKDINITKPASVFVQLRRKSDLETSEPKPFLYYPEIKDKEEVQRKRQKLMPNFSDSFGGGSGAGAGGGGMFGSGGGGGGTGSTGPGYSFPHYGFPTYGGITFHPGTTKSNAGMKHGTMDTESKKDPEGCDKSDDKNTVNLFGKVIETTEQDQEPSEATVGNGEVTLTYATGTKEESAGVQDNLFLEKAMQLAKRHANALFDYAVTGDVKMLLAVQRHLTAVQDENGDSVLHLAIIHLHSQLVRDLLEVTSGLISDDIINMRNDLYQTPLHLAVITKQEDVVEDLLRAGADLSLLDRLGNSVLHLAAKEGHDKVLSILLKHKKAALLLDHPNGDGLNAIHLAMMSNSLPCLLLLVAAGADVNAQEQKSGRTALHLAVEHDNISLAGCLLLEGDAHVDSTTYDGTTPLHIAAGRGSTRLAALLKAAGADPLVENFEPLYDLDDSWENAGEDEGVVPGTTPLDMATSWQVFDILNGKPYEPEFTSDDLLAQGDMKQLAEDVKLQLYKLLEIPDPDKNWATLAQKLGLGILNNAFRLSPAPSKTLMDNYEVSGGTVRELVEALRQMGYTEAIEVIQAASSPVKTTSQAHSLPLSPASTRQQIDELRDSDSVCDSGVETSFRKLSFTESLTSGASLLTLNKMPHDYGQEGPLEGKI

For `c1ccc(NNc2ccccc2)cc1`, the outcome in experiment [1] was “inactive”; in experiment [2], “inactive”; in [3], “inactive”; in [4], “inactive”; in [5], “inactive”; with MYC, MYC (gene 4609), “inactive”. For the same molecule, the call in [6], in experiment [7], in experiment [8], in experiment [9], in experiment [10] and in [11] was inactive. Besides, the molecule was classed as inactive in [12], in experiment [13], in experiment [14], in experiment [15], in experiment [16] and in experiment [17]. In experiment [18], the molecule was called inactive.
Take `O=P(OCCCl)(OCCCl)OCCCl`: the outcome in [1] is “inactive”; in experiment [2] it was “inactive”; in [3], “inactive”; in [4], “inactive”; with MYC, MYC (gene 4609), “inactive”; in experiment [7], “inactive”. In addition, the outcome in [12], in experiment [13], in [14], in experiment [15], in experiment [16] and in experiment [17] was inactive. Moreover, the outcome in experiment [18] was inactive. The AC50 (commonly the concentration at which the activity in the assay is half-maximal) is 67.3 µM (active) in [6] and 50 µM (active) in experiment [9].
For the molecule `CN(C)c1ccc(C(=O)c2ccc(N(C)C)cc2)cc1`, the outcome was “inactive” in experiment [1]; “inactive” in experiment [4]; “inactive” in [5]; “inactive” in the experiment with MYC, MYC (gene 4609); “inactive” in experiment [6]; “inactive” in experiment [8]. For the same molecule, the call in experiment [9], in experiment [13], in [14], in [15], in experiment [16] and in [17] was inactive. Further, in experiment [18], the outcome was inactive. Moreover, the AC50 in [2] was 33 µM (active); in [7] it was 22.3 µM (active); in experiment [11], 50 µM (active); in experiment [12], 25.8 µM (active).
Regarding `CCC(C)c1ccc(O)cc1` (stereo not drawn), the outcome was “inactive” in experiment [1]; “inactive” in [2]; “inactive” in experiment [3]; “inactive” in experiment [4]; “inactive” with MYC, MYC (gene 4609); “inactive” in experiment [6]. The molecule was classed as inactive in experiment [7], in [8], in experiment [9], in [12], in experiment [13] and in [14]. Besides, the outcome in experiment [15], in [19], in experiment [17] and in experiment [18] was inactive. Further, in experiment [16], the AC50 was 0.361 µM (active).
